Out of some 86,000 compounds screened, about 1,200 (1.4%) were called active. The sample holds actives, similar compounds and a random draw of the others, so the mix is not that of the screen. Rule as the data show it: active = activity above about 200%; inactive = the rest.
target: Estrogen receptor (Homo sapiens) (UniProt P03372); experiment: enhancers of ERα–SRC-1 coactivator binding, primary screen, biochemical, TR-FRET, ERα LBD, low estradiol (AID 639); conditions: TR-FRET ERalpha-LBD/SRC-Cy5 coactivator binding, 2 h; at 25.6 µM; stronger effect = higher value; 100 = basal binding, no effect;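 also: binding measured in presence of low estradiol as agonist stimulus; 0% = peptide alone without receptor and 100% = receptor with peptide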
Sequence (P03372 whole entry, looked up, the tested form may be a part): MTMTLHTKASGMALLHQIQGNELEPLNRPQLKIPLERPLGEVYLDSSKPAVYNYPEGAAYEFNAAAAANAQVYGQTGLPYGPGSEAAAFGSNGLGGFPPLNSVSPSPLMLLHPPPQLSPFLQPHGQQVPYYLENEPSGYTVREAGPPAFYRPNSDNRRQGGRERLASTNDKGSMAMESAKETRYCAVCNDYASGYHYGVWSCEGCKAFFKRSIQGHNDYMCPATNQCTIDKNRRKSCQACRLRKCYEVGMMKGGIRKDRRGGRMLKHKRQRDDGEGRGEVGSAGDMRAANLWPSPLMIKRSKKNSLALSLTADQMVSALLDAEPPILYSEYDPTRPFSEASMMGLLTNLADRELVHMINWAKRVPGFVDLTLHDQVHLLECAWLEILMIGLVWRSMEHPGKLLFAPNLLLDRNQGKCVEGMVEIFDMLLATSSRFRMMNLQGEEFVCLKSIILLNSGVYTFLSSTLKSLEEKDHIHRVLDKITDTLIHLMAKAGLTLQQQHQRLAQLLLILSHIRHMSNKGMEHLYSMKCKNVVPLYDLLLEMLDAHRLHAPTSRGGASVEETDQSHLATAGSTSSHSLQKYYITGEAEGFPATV

Row | SMILES | coactivator binding (% of control)
1 | C=CCn1c(SCc2c(C)noc2C)nc2sc3c(c2c1=O)CCC(C)C3 (configuration not stated) | 93.6% (inactive)
2 | CCC(C)(C(=O)NC1CCCCC1)N(C)C(=O)c1ccc2c(c1)OCO2 (configuration not stated) | 107% (inactive)
3 | COc1cc(Cl)c(C)cc1NC(=O)CSc1nnc(-c2cccnc2)n1Cc1ccco1 | 90.9% (inactive)
4 | COCCCNC(=O)CN1CCN(Cc2ccccc2Cl)C1=O | 107% (inactive)
5 | CCOC(=O)c1ccc2c(c1)nc(C)n2CC | 89.8% (inactive)
6 | Cn1c(C(=O)NCCCN2CCN(c3cccc(Cl)c3)CC2)cc2c(=O)n(C)c3ccccc3c21 | 132% (inactive)
7 | CC(C)(C)n1nnnc1C(c1ccc(Cl)cc1)N1CCSCC1 (configuration not stated) | 105% (inactive)
8 | Cc1ccc(OCC(=O)Nc2ccc(-c3nc4ncccc4o3)cc2)cc1 | 315% [fluorescence artefact?] (active)
9 | COc1ccc(-n2ncc3c(N4CCCc5ccccc54)ncnc32)cc1 | 97.2% (inactive)
10 | CCc1nnc(NC(=O)CCC(=O)NCc2ccccc2OC)s1 | 76.9% (inactive)
11 | COc1ccc(N2CCN(C(=O)CCc3nc(-c4ccc(C)cc4)no3)CC2)cc1 | 106% (inactive)
12 | Cc1nc(SCC(=O)Nc2cc(C)on2)c2c3c(sc2n1)CCCC3 | 128% (inactive)
13 | CCC(c1nnnn1C1CCCC1)N1CCN(C(=O)c2ccco2)CC1 (configuration not stated) | 240% [fluorescence artefact?] (active)
14 | CCC(C(=O)NC1CCCC1)N(C(=O)c1snc(C(N)=O)c1N)c1ccc2c(c1)OCCO2 (configuration not stated) | 244% [fluorescence artefact?] (active)
15 | CCc1ccc(NC(=O)CSc2nnc(-c3cnccn3)n2Cc2ccco2)cc1 | 148% (inactive)
16 | c1ccc(C(c2ccccc2)N2CCN(Cc3nnnn3C3CCCCC3)CC2)cc1 | 209% [fluorescence artefact?] (active)
17 | COCCn1c(SCc2nc3cc(OC)c(OC)cc3c(=O)[nH]2)nnc1-c1ccncc1 | 112% (inactive)
18 | Cc1cc(C)c2nc(N3CCCC3)c(C#N)cc2c1 | 101% (inactive)
19 | CCN(CC)C(=O)CSc1nnc(CNc2ccc(F)cc2)n1Cc1ccco1 | 86.8% (inactive)
20 | COCCNC(=O)C(c1ccc(C)o1)N(Cc1cccs1)C(=O)c1snc(C(N)=O)c1N (configuration not stated) | 117% (inactive)
21 | CC1CCCC(C)N1CCCNC(=O)c1cc2c(=O)n(C)c3ccccc3c2n1C (configuration not stated) | 74.4% (inactive)
22 | CCOC(=O)c1c(N=CN(C)C)c(C#N)c2n1CCCC2 | 111% (inactive)
23 | CSc1nnc2c(n1)OC(c1cn(C)c3ccccc13)N(C(C)=O)c1ccccc1-2 (configuration not stated) | 120% (inactive)

Row | SMILES | coactivator binding (% of control)
24 | Cc1cc(NC(=O)CSc2nc(C(C)C)nc3sc4c(c23)CCC(C)C4)no1 (configuration not stated) | 269% [fluorescence artefact?] (active)
25 | Cc1cccc(N(C(=O)c2ccc(CN3CCOCC3)o2)C(C(=O)NC2CCCCC2)c2ccc(F)cc2)c1 (configuration not stated) | 114% (inactive)
26 | COc1cc(-c2nc(-c3ccncc3)no2)cc(OC)c1OC | 87.6% (inactive)
27 | CC(N)C12CC3CC(CC(O)(C3)C1)C2 (configuration not stated) | 105% (inactive)
28 | Cc1ccc(NC(=O)CSc2nnc(-c3cnccn3)n2Cc2ccco2)cc1C | 335% (active)
29 | Cc1ccc(-n2nc3cc(Cl)c(NC(=O)c4ccco4)cc3n2)cc1 | 112% (inactive)
30 | COC(=O)COc1ccc(S(=O)(=O)N2CCOCC2)cc1 | 108% (inactive)
31 | Cn1c(=O)c2c(ncn2CC(COCc2ccccc2Cl)OCc2ccccc2Cl)n(C)c1=O (configuration not stated) | 112% (inactive)
32 | Cc1ccc2cc(C#N)c(SCC(=O)NCC3CCCO3)nc2c1C (configuration not stated) | 240% [fluorescence artefact?] (active)
33 | O=C(Nc1nc2ccc(S(=O)(=O)N3CCCC3)cc2s1)C1CCCO1 (configuration not stated) | 103% (inactive)
34 | O=C(CSc1nc2cccnc2n1Cc1ccccc1)N1CCc2ccccc21 | 156% (inactive)
35 | CCn1c(SCC(=O)NCC2CCCO2)nc2cc(S(=O)(=O)N3CCCCC3)ccc21 (configuration not stated) | 88.2% (inactive)
36 | C#CCN(N(C)c1ncc(C(F)(F)F)cc1Cl)S(=O)(=O)c1ccc2ccccc2c1 | 165% (inactive)
37 | COCCNC(=O)COc1ccccc1C | 118% (inactive)
38 | COc1cccc(NC(=O)Cc2ccc(C)cc2)c1 | 96.3% (inactive)
39 | COc1ccc(N(CC(=O)NC2CCCCC2)C(=O)CNC(=O)c2ccco2)c(OC)c1 | 113% (inactive)
40 | CCOc1ccc(S(=O)(=O)NCC2CCCO2)cc1 (configuration not stated) | 97.5% (inactive)
41 | CCN1C(=O)/C(=C\N2CCN(c3cccc(Cl)c3)CC2)SC1=S | 413% [fluorescence artefact?] (active)
42 | CC1CCc2c(sc3nc4n(c(=O)c23)CCS4)C1 (configuration not stated) | 96.2% (inactive)
43 | CC(=NCc1ccco1)c1c(C(F)(F)F)[nH]n(-c2nc3ccccc3s2)c1=O | 109% (inactive)
44 | CCN1CCN(c2ncnc3c2oc2nc(C)c4c(c23)CC(C)(C)OC4)CC1 | 95.8% (inactive)
45 | Cc1ccc(C)c(N2C(=O)CS/C2=N\NC(=O)c2ccccc2Cl)c1 | 102% (inactive)
46 | CC1CCC(NC(=O)c2ccc(N3CCCC3=O)cc2)CC1 (configuration not stated) | 143% (inactive)

Row | SMILES | coactivator binding (% of control)
47 | CCOC(=O)c1cnc(SCC(=O)Nc2cccc(OC)c2)nc1N | 113% (inactive)
48 | CCN1C(=O)/C(=C\N2CCN(c3ccccc3)CC2)SC1=S | 289% (active)
49 | COc1ccc(CN(C(=O)CSc2nnc(-c3ccc(OC)c(OC)c3)o2)c2ccc(F)cc2)cc1 | 95.1% (inactive)
50 | Cc1ccc(-c2csc(SCC(=O)Nc3cc(C)on3)n2)cc1 | 98.5% (inactive)
51 | Cc1cccc(NC(=O)c2sc3nc4c(c(-c5ccco5)c3c2N)CCC4)c1 | 104% (inactive)
52 | Cc1ccc(NC(=S)NC(NC(=O)Cc2cccc3ccccc23)C(Cl)(Cl)Cl)cc1 (configuration not stated) | 77.9% (inactive)
53 | COC(=O)CSc1nc(C)c2ccc(OC)cc2n1 | 100% (inactive)
54 | CCOc1ccccc1NC(=O)C1CCCN(C(=O)Nc2ccccc2)C1 (configuration not stated) | 92.4% (inactive)
55 | CCOc1cc(C2C(C(=O)OC)=CN(C3CCCC3)C=C2C(=O)OC)cc(Br)c1O | 210% [fluorescence artefact?] (active)
56 | CCn1c(COc2ccccc2)nnc1SCC(=O)Nc1ccc2c(c1)OCCO2 | 115% (inactive)
57 | COc1ccc(NC(=O)CC2COc3ccccc3O2)c(OC)c1 (configuration not stated) | 104% (inactive)
58 | O=C(Nc1nncs1)c1cccc(S(=O)(=O)N2CCCCC2)c1 | 91.9% (inactive)
59 | CC(Oc1ccc(Cl)cc1)C(=O)Nc1ncccn1 (configuration not stated) | 220% (active)
60 | COc1ccc(C(c2nnnn2C2CCCCC2)N2CCN(c3ccccc3F)CC2)cc1 (configuration not stated) | 87.6% (inactive)
61 | CCOC(=O)CN(Cc1ccc(OC)c(OC)c1)S(=O)(=O)c1ccc(OC)cc1 | 114% (inactive)
62 | CCn1c(CNC(=O)c2ccccc2)nnc1SCC(=O)N1CCN(c2ccccc2)CC1 | 106% (inactive)
63 | Cc1cc(C)n(C(=O)CCNC(=O)c2ccccc2Cl)n1 | 100% (inactive)
64 | CC1Cc2ccccc2N1C(=O)c1cc2sccc2n1Cc1ccccc1 (configuration not stated) | 200% (inactive)
65 | CCc1ccc(CNC(=O)C2CC(=O)N(CCc3ccc(C)cc3)C2)cc1 (configuration not stated) | 115% (inactive)
66 | Cc1nc(SCC(=O)Nc2cc(C)on2)c2c(C)c(C)sc2n1 | 565% [fluorescence artefact?] (active)
67 | CCOC(=O)c1cnc(-n2nc(C)cc2C)nc1-n1nc(C)cc1C | 116% (inactive)
68 | CCCCCN1CC(O)=C(c2ccccc2)C1=N | 30.5% (inactive)
69 | NC(=O)c1sc2nc3c(c(-c4ccccc4)c2c1N)CCC3 | 80.3% (inactive)

Row | SMILES | coactivator binding (% of control)
70 | COc1ccc(CCn2c(=N)c(C(=O)NCc3ccco3)cc3c(=O)n4cccc(C)c4nc32)cc1 | 92.3% (inactive)
71 | Cc1nc(N2CCOCC2)nc2c1CCCC2 | 111% (inactive)
72 | O=C(Nc1cccc(-c2nc3ncccc3o2)c1)c1ccco1 | 108% (inactive)
73 | CCOC(=O)NC(C(F)(F)F)(C(F)(F)F)P(=O)(c1ccccc1)c1ccccc1 | 95.9% (inactive)
74 | CCc1c(-c2ccccc2)nc(N)c(C#N)c1-c1cccs1 | 95.7% (inactive)
75 | O=C(NCc1ccccc1)C1CCCN(S(=O)(=O)c2cccs2)C1 (configuration not stated) | 91.1% (inactive)
76 | CCN(CC(=O)Nc1ccccc1OC)C(=O)Cn1cnc2ccccc2c1=O | 97.9% (inactive)
77 | CCCCCN1CC(O)=C(c2nc(-c3ccc(Cl)cc3)cs2)C1=N | 293% [fluorescence artefact?] (active)
78 | COc1ccc(CCNC(=O)CN(c2ccccc2)S(C)(=O)=O)cc1OC | 76.4% (inactive)
79 | CCOC(=O)c1csc(NC(=O)c2ccc(S(=O)(=O)N3CCCC3)cc2)n1 | 108% (inactive)
80 | COc1ccc(C(C)=O)cc1CN1C(=O)NC2(CCCCC2C)C1=O (configuration not stated) | 128% (inactive)
81 | COC(=O)c1cc(OC)ccc1-c1ccc(OC)cc1 | 117% (inactive)
82 | COc1ccccc1NC(=O)CSc1nc2sc(C)c(C)c2c(=O)n1Cc1ccco1 | 225% (active)
83 | CCS(=O)(=O)c1ccc2oc(SCC(=O)N3c4ccccc4CC3C)nc2c1 (configuration not stated) | 98% (inactive)
84 | CC(=O)Nc1ccc(S(=O)(=O)NCCc2ccccc2)cc1 | 98.9% (inactive)
85 | COC(=O)c1ccc(NC(=O)C23CC4CC(C2)CC(n2cnc(Cl)n2)(C4)C3)cc1 | 101% (inactive)
86 | CCc1nc(N2CCN(c3nc(C)cc(C)n3)CC2)c2oc3ccccc3c2n1 | 155% (inactive)
87 | CSc1nnc2c(n1)OC(c1ccsc1)N(C(C)=O)c1ccccc1-2 (configuration not stated) | 348% (active)
88 | COc1ccc(C(=O)Nc2nc(-c3ccc(S(=O)(=O)N4CCOCC4)cc3)cs2)cc1 | 492% [fluorescence artefact?] (active)
89 | COc1ccc(-c2ccc(-c3noc(-c4ccncc4)n3)c(OC)n2)cc1 | 107% (inactive)
90 | CCCCCCC12CCC(C(=O)O)(CC1)CC2 | 104% (inactive)
91 | COc1ccc2c(c1)cc1n2CCN=C1NN | 90.7% (inactive)
92 | COc1ccc(C(=O)Cn2nnc(-c3ccc(N4CCOCC4)cc3)n2)cc1OC | 240% (active)

From PubChem BioAssay AID639 (Emory University Molecular Libraries Screening Center, 2007)
